PubChem BioAssay
Active and inactive are the calls of the source.

Columns and labels:
[1] = binders of probe aFSTL3 on microarray, primary screen, stem cell growth factor project, biochemical, small-molecule microarray, fluorescence 635/667 (AID 1064); conditions: higher = more signal;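 also: measures binding of the biotinylated anti-FSTL3 antibody to printed compounds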
[2] = binders from COS7 lysate, DM2A8 probe, primary screen, torsin A project, cell lysate, small-molecule microarray, fluorescence 635/667 (AID 1065); conditions: higher = more signal, COS7 lysate expressing mutant human TOR1A
[3] = binders of probe aFGF2 on microarray, primary screen, stem cell growth factor project, biochemical, small-molecule microarray, fluorescence 635/667 (AID 1067); conditions: higher = more signal;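 also: measures binding of biotinylated aFGF2 protein to printed compounds on slides; z-score merges feature fluorescence and signal-to-noise across triplicate slides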
[4] = binders of probe aFGF10 on microarray, primary screen, stem cell growth factor project, biochemical, small-molecule microarray, fluorescence 635/667 (AID 1071); conditions: higher = more signal;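 also: score merges 667 nm spot intensity and signal to noise from triplicate slides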
[5] = molecular target: Neurogenic locus notch homolog protein 2 (Homo sapiens) (UniProt Q04721); assay: Notch2 binders on small-molecule microarrays, primary screen, biochemical, small-molecule microarray, 635 nm fluorescence, stem cell growth factors (AID 1073); conditions: Notch2 binding, higher = more signal
Sequence of Neurogenic locus notch homolog protein 2 (Homo sapiens) (Q04721 whole entry, looked up, canonical isoform): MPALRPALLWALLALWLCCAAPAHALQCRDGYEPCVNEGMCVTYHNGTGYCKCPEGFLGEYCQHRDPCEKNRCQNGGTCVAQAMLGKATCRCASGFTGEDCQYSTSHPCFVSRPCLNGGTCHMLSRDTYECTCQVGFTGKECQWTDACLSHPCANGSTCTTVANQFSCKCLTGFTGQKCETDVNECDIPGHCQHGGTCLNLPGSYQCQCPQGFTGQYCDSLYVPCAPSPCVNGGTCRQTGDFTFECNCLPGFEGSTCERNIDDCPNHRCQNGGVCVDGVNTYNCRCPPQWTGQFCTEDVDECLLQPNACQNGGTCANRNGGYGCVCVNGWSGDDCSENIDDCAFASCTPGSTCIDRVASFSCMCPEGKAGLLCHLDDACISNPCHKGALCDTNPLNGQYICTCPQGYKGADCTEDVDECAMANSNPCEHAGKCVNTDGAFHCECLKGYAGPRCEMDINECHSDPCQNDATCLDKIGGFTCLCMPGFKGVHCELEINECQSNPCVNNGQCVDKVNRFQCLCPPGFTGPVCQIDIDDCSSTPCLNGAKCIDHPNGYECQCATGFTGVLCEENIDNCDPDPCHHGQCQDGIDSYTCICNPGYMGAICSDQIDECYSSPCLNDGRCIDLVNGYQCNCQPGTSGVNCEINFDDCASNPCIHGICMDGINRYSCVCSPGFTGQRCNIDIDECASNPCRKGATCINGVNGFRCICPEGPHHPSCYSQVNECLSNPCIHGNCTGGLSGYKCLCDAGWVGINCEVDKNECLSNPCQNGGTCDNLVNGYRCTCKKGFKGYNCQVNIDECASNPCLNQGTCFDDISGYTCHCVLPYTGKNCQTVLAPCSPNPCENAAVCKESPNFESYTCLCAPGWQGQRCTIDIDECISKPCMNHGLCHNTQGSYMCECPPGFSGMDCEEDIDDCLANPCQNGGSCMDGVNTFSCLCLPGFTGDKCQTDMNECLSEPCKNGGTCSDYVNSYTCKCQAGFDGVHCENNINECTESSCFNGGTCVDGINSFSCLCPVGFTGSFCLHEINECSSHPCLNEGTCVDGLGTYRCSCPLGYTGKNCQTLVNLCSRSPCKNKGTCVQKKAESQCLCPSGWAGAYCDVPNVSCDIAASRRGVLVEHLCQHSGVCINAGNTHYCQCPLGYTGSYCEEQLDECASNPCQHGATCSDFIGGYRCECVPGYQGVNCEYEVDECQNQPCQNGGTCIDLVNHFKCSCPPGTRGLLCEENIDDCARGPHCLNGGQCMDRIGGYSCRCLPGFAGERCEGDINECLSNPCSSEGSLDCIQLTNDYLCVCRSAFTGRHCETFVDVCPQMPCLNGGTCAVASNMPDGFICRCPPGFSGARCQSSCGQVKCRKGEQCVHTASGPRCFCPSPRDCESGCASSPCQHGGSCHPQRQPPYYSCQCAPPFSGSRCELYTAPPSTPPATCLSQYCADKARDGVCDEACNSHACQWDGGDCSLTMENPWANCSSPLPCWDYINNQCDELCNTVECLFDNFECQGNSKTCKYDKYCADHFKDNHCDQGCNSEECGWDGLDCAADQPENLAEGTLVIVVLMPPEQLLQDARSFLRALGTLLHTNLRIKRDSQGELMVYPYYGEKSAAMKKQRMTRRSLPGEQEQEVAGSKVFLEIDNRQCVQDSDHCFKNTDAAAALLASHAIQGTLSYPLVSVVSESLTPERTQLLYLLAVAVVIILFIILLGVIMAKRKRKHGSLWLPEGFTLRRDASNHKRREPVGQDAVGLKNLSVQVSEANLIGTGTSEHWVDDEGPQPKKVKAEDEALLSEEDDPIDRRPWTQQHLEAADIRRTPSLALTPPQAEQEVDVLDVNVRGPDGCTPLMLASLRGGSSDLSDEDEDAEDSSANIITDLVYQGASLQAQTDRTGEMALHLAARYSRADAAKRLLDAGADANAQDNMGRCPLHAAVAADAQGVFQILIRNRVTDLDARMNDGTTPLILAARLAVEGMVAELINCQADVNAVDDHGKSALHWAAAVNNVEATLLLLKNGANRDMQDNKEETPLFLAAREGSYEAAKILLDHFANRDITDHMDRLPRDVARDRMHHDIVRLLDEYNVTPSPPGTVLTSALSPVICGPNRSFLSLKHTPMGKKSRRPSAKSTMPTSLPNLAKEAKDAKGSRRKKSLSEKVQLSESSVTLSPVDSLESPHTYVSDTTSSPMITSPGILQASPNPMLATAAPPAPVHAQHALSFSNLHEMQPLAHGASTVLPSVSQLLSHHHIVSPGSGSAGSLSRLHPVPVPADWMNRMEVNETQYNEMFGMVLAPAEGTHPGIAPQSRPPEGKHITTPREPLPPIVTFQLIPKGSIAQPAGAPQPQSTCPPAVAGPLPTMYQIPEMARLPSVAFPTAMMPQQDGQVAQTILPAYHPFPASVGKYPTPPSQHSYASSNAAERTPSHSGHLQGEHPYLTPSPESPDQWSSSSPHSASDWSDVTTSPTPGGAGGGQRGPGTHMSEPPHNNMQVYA

[6] = molecular target: Pro-neuregulin-1, membrane-bound isoform (Homo sapiens) (UniProt Q02297); assay: NRG1 binders on small-molecule microarrays, primary screen, psychiatric disease protein project, biochemical, small-molecule microarray, fluorescence 635/667 (AID 1075); conditions: NRG1 binding, 635 nm fluorescence, higher = more signal;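 also: score combines 667 nm spot fluorescence with signal to noise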
Sequence of Pro-neuregulin-1, membrane-bound isoform (Homo sapiens) (Q02297 whole entry, looked up, the tested form may be a part, canonical isoform): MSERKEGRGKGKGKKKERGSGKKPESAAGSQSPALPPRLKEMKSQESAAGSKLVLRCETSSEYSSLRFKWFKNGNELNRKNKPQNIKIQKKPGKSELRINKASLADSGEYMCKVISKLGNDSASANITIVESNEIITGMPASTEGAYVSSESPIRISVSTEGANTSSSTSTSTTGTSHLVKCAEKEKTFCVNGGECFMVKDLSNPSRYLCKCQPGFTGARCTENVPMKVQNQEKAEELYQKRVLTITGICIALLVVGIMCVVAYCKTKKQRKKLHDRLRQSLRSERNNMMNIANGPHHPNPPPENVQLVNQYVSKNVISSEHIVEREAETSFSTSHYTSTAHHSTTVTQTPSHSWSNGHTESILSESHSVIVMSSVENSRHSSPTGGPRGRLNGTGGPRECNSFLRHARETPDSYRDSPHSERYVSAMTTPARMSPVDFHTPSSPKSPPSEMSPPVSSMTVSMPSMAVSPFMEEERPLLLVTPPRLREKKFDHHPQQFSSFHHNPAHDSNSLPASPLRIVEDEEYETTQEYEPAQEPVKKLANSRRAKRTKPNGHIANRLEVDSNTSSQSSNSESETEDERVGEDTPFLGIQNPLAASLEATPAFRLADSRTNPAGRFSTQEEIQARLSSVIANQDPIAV

[7] = system: Neuregulin-1 EGF-like domain; assay: binders of neuregulin-1 EGF-like domain, primary screen, biochemical, small-molecule microarray, 635 nm fluorescence (AID 1081); conditions: small-molecule microarray binding, higher = more signal;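 also: binding of the protein to compounds printed on small-molecule microarray slides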
[8] = FRG1 promoter luciferase signal modulators, primary screen, FRG1 inhibition for FSHD, cell-based, C2C12 myotubes, firefly/Renilla luciferase, luminescence (AID 1084); conditions: higher = more signal, called active from +8 up or from −8 down
[9] = binders of probe aFST on microarray, primary screen, stem cell growth factor project, biochemical, small-molecule microarray, fluorescence 635/667 (AID 1086); conditions: higher = more signal;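 also: score merges 667 nm fluorescence with signal-to-noise of each printed compound spot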
[10] = binders of probe aHhip on microarray, primary screen, stem cell growth factor project, biochemical, small-molecule microarray, fluorescence 635/667 (AID 1087); conditions: higher = more signal;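 also: score merges spot fluorescence at 667nm with spot signal to noise ratio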

SMILES | composite z-score [1] | composite z-score [2] | composite z-score [3] | composite z-score [4] | composite z-score [5] | composite z-score [6] | composite z-score [7] | z-score [8] | composite z-score [9] | composite z-score [10]
CC[C@@H]1C=C(C(=O)O)[C@H](c2cccc3ccccc23)N1S(=O)(=O)c1ccc(C)cc1 | -0.0805 | -0.26 | -0.0162 | 0.184 | 0.709 | 1.94 | 0.573 | -3.41 (inactive) | 0.279 | -0.0645
CCCC1(C(=O)OC)C=C2C(=C(c3ccccc3)C(=O)C2C)CN1 (stereo not given) | 1.43 | -0.289 | -0.0869 | -0.121 | 0.725 | 0.768 | 0.861 | 2.51 (inactive) | 0.387 | 0.154
COC(=O)[C@@]1(Cc2ccccc2)[C@H]2c3cc(C(=O)N4CCCC4)n(Cc4c(CO)[nH]cc(C)c4=O)c3C[C@H]2CN1C(=O)c1ccccc1 | 1.13 | -0.0496 | 0.2 | 0.647 | 1.63 | 1.96 | 1.17 | 1.39 (inactive) | 0.915 | -0.121
C=CCNC(=O)[C@H]1[C@@H]2C(=O)O[C@@H](c3ccccc3)[C@@H](c3ccccc3)N2[C@@H](c2ccc(O)cc2)[C@]12C(=O)Nc1ccc(C#CCCO)cc12 | -0.107 | -1.51 | -0.122 | -0.0819 | -0.697 | 1.01 | 0.732 | -3.71 (inactive) | 0.33 | -0.0994
[N-]=[N+]=NCc1ccccc1[C@@H]1OC(c2ccc(OCCCO)cc2)=N[C@]1(CCS(=O)(=O)c1ccccc1)C(=O)N1CCCCC1 | 0.0217 | -0.267 | 0.0714 | 0.398 | 1.66 | 2.13 | 1.28 | -0.0344 (inactive) | 1.69 | -0.26
COC(=O)C(CC#Cc1ccc2c(c1)[C@]1(C(=O)N2)[C@H](c2ccc(O)cc2)N2[C@H](c3ccccc3)[C@H](c3ccccc3)OC(=O)[C@H]2[C@@H]1C(=O)N1CCN(c2ncccn2)CC1)C(=O)OC | 0.136 | 0.215 | -0.0035 | 0.349 | 0.577 | 1.86 | 1.35 | -1.36 (inactive) | 0.599 | 0.351
CC(=CC1CCCCC1)[C@@H](NC(=O)c1cccnc1)c1ccc(-c2ccccc2)cc1 | 0.365 | -0.545 | 0.0021 | -0.25 | 0.142 | 0.0657 | -0.362 | -0.972 (inactive) | 0.281 | -0.194
[N-]=[N+]=Nc1ccccc1C[C@@]1(C(=O)N2CCCCC2)N=C(c2ccc(OCCCO)cc2)O[C@@H]1c1ccccc1N=[N+]=[N-] | 1.23 | 0.436 | 0.286 | 0.758 | 1.6 | 0.429 | 1.17 | -2.04 (inactive) | 1.14 | -0.121
CC(C)[Si](C#CCCCC#N)(O[C@H](c1ccccc1)c1cn(Cc2cccc(Cl)c2)nn1)C(C)C | -0.37 | 0.558 | -0.104 | 0.689 | 0.799 | -0.0808 | 0.603 | -1.04 (inactive) | 0.624 | 0.136
NC(=O)[C@@]1(Cc2ccccc2)N=C(c2ccc(OCCCO)cc2)O[C@H]1c1ccccc1 | 0.264 | -0.154 | -0.0891 | 0.501 | 1.08 | 1.45 | 0.994 | -2.16 (inactive) | 0.182 | -0.189
C=CCOC(=O)[C@H]1[C@@H]2C(=O)O[C@@H](c3ccccc3)[C@@H](c3ccccc3)N2[C@@H](c2ccc(OCCOC(=O)[C@H]3C[C@H]4C(=O)N[C@@H](CCCCN(C)C)C(=O)N4[C@H]3c3cccc(OCCO)c3)cc2)[C@]12C(=O)Nc1ccc(I)cc12 | -0.756 | 0.67 | -0.0659 | 0.527 | 0.914 | 0.605 | 1.3 | 0.0721 (inactive) | 0.405 | -0.179
CCCCC(O)C1C=CC2C(=O)N(C)C(=O)C2N1N1CCCCC1 (stereo not given) | 0.515 | 0.314 | 0.0311 | 0.591 | 1.56 | 1.12 | 1.42 | 0.733 (inactive) | 1.3 | -0.0618
COc1cc2c(cc1O)C(c1cccs1)N(Cc1cccc(OC(F)(F)F)c1)CC2 (stereo not given) | 0.0011 | 0.61 | -0.114 | -0.0012 | 0.192 | 1.39 | 0.774 | -0.79 (inactive) | -0.146 | -0.164
NCCCCCCNC(=O)[C@H]1C[C@H]2C(=O)N[C@@H](Cc3ccccc3)C(=O)N2[C@H]1c1cccc(OCCO)c1 | 0.135 | 0.537 | 0.0227 | 0.534 | 0.427 | 1.7 | 0.922 | 1.7 (inactive) | 0.482 | -0.0346
COc1ccc(C(O)C2C=CC3C(=O)N(C)C(=O)C3N2NC(=O)OC(C)(C)C)c2ccccc12 (stereo not given) | 0.152 | -0.129 | -0.0107 | 0.669 | 1.62 | 1.81 | 0.937 | -1.35 (inactive) | 1.37 | 0.0881
COC(=O)[C@@]1(Cc2ccccc2)[C@H]2c3cc(C(=O)N(C)C)n(Cc4ccc(OC)c(OC)c4)c3C[C@H]2CN1C(=O)c1ccccc1 | 0.396 | 0.517 | 0.487 | 1.23 | 1.83 | 1.62 | 1.34 | 0.115 (inactive) | 1.28 | 0.66
C=CCN1Cc2ccccc2[C@@H]2OC(c3ccc(OCCCO)cc3)=N[C@]2(CCS(=O)(=O)c2ccccc2)C1=O | 0.189 | 0.263 | -0.04 | 0.345 | 1.55 | 0.721 | 1.24 | -3.43 (inactive) | 0.804 | -0.191

SMILES | composite z-score [1] | composite z-score [2] | composite z-score [3] | composite z-score [4] | composite z-score [5] | composite z-score [6] | composite z-score [7] | z-score [8] | composite z-score [9] | composite z-score [10]
CC(C)N1CC=CC23O[C@@H]4C=CCOC(=O)[C@@H]4[C@H]2C(=O)N(CCCCCO)[C@@H]3C1=O (stereo not given in full) | -0.354 | 0.272 | -0.153 | -0.267 | -0.669 | 0.24 | 1.27 | -0.907 (inactive) | -0.308 | -0.132
O=C1[C@@]23C=C(Br)[C@H](C[C@@H]2COC3)[C@]12CO2 | -0.199 | -0.582 | -0.12 | -0.536 | -1.71 | -0.279 | -1.15 | 0.126 (inactive) | -0.541 | -0.0065
O=C1OCCC=C[C@H]2OC34C=CCN(Cn5nnc6ccccc65)C(=O)[C@H]3N(CCO)C(=O)[C@@H]4C12 (stereo not given in full) | -0.254 | -0.4 | -0.219 | -0.308 | -1.06 | 0.0802 | 1.13 | 0.684 (inactive) | -0.8 | -0.226
C=C[C@H](C)[C@@H](OC(=O)Nc1ccc(SC)cc1)c1ccc(O)c2ccccc12 | -0.151 | 0.152 | 0.0111 | 0.358 | 0.68 | 0.423 | 1.43 | 5.42 (inactive) | 0.455 | -0.0994
O=C1NC(=O)C2C1C=CC(C(O)c1ccc(I)cc1)N2Nc1ccc(Cl)cc1Cl (stereo not given) | 0.256 | -0.396 | -0.0085 | 0.29 | 1.43 | 1.49 | 0.991 | -0.526 (inactive) | 0.794 | -0.321
C#CCN1[C@H](/C=C/C2CC2)[C@H](Cc2ccccc2)OC(=O)[C@@H]1Cc1ccccc1 | -0.413 | 0.241 | -0.144 | -0.0377 | -0.343 | 0.153 | 0.524 | -4.01 (inactive) | -0.0168 | 0.0373
COc1ccc(NC(=O)O[C@H]2[C@H](OC(=O)c3cc4ccccc4[nH]3)[C@@H](OC(=O)c3cc4ccccc4[nH]3)[C@@H](OC)O[C@@H]2CO)cc1 | -0.147 | 0.0444 | 0.0014 | 0.528 | 0.23 | 0.765 | 0.543 | 2.22 (inactive) | 0.0417 | 0.21
C=CC[C@@]1(C(=O)N2CCCCC2)N=C(c2ccc(OCCCO)cc2)O[C@@H]1c1ccccc1N=[N+]=[N-] | 0.292 | -0.0912 | -0.0198 | 0.555 | 1.55 | 1.4 | 1.23 | -0.546 (inactive) | 0.833 | -0.0618
COc1ccc(-c2cc3c(c(Cc4ccccc4)n2)[Si](C(C)C)(C(C)C)OC3)cn1 | -0.305 | 0.28 | -0.0668 | 0.0198 | 0.0333 | -0.53 | -0.723 | -1.27 (inactive) | 0.29 | -0.236
C[N+](C)(C)CCCCCCNC(=O)[C@H]1C[C@H]2C(=O)N[C@@H](Cc3ccccc3)C(=O)N2[C@H]1c1cccc(OCCO)c1 | -0.429 | 0.652 | -0.0266 | 0.293 | 0.357 | 0.318 | 1.31 | 3.64 (inactive) | -0.0975 | -0.0645
O=C(CS)NCCCCCNC(=O)[C@@H]1C[C@@H]2C(=O)NCC(=O)N2[C@@H]1c1cccc(OCCO)c1 | 0.312 | 0.389 | -0.12 | -0.161 | -0.067 | -0.515 | 1.1 | -0.612 (inactive) | -0.188 | -0.166
CCOC(=O)C[C@H]1[C@H](OC(=O)c2ccc(-c3ccccc3)cc2)[C@@H](NC(=O)c2ccccc2)c2cc(OCCCO)ccc2N1C(=O)c1ccc2ccccc2n1 | -0.168 | 0.732 | -0.105 | 0.311 | 0.606 | 0.742 | 0.507 | 1.22 (inactive) | 0.402 | -0.0994
COc1ccc([Si](C)(C)[C@H]2[C@H](CC(=O)N3CCC[C@H]3CO)O[C@@]3(C(=O)N(Cc4cccc(N5CCOC5=O)c4)c4ccccc43)[C@@H]2C)cc1 | -0.308 | 0.358 | -0.042 | 0.141 | 0.143 | 0.662 | 0.876 | -3.92 (inactive) | 0.548 | -0.169
C=C(CCCC)/C(=C/C[C@H](OC(C)=O)c1ccc(OCCO)cc1)c1cnc2ccccc2c1 | -0.173 | 0.641 | -0.115 | 0.372 | 1.21 | 1.32 | 1.18 | -0.851 (inactive) | 0.703 | -0.0672
O=c1cccc(-c2ccccc2Cl)o1 | -0.152 | -0.201 | -0.0621 | 0.366 | 0.772 | -0.234 | 0.311 | 1.17 (inactive) | 0.241 | -0.0047
O=C1C2C=CC(C(O)c3ccc(F)cc3)N(Nc3ccc([N+](=O)[O-])cc3)C2C(=O)N1c1ccccc1 (stereo not given) | 0.0759 | -0.358 | 0.16 | 0.305 | 1.45 | 2 | 1.37 | -0.132 (inactive) | 1.02 | 0.0373
